Compound activity: PubChem BioAssay, several laboratories
Shown are actives, neighbours in structure and some others; about 32% of the full set was active somewhere.
CYP2C19 inhib = blockers of cytochrome P450 2C19 activity – biochemical, luminescence, ADME assay, primary screen; AID 778, 2007; P33261; CYP2C19 Supersomes, luciferin-H EGE luminescence, 30 min; inhibition, % at 5 µM; 96,000 tested, 21% active;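 active means CYP2C19 inhibition above a set limit at 5 µM in the primary screen, cut at about 50% in these data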
CYP2C19 activ = human CYP2C19 activators, primary screen, biochemical, luminescence; 96,000 tested, under 10 active; activation factor at 5 µM; Cytochrome P450 2C19 (Homo sapiens), P33261; recombinant CYP2C19, luciferin-H EGE luminescence; hits give high values; 0 = fully inhibited enzyme, 1 = untreated enzyme;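 active means activation factor of at least 2 at 5 µM in the primary screen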
PostGolgi yeast = phenotypic screen on post-Golgi transport, primary screen. post-Golgi transport phenotypic cell assay. inhibition, % at 10 µM. 98,000 tested, 0.9% active;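 further: yeast cells grown in 1536-well plates; yeast grown about 18 h at 30C before absorbance read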
PostGolgi ctrl = growth inhibition of yeast control strain, primary screen, counter-screen for post-Golgi transport modulator project; inhibition, % at 10 µM; 98,000 tested, 5% active; efflux-deficient yeast background strain, growth absorbance A615, 16 h
CYP2C9 activ = human CYP2C9 activators, primary screen, biochemical, luminescence | Cytochrome P450 2C9 (Homo sapiens), P11712 | recombinant CYP2C9, luciferin-H conversion; hits give high values; factor 1 = untreated enzyme, 0 = blocked | activation factor at 5 µM | 96,000 tested, 1.4% active | AID 1024, 2008;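 active means activation factor of 2 or more for CYP2C9 at a 5 µM dose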
Target sequence (P11712 whole entry, looked up): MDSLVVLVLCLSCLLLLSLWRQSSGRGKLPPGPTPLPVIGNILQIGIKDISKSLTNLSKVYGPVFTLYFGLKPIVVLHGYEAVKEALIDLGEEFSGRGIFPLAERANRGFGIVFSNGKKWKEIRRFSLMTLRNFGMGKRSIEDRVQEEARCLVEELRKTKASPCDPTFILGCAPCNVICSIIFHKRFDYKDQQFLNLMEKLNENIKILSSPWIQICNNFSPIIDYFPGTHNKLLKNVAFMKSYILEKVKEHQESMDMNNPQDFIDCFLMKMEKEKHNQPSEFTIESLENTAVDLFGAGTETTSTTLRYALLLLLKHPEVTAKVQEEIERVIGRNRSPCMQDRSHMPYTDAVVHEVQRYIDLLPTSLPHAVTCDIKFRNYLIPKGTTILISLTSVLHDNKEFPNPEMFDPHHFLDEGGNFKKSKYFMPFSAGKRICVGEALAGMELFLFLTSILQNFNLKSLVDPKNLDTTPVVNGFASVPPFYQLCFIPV
CYP2C9 inhib = blockers of cytochrome P450 2C9 activity – biochemical, luminescence, ADME assay, primary screen; inhibition, % at 5 µM; 96,000 tested, 20% active; AID 777, 2007; CYP2C9 Supersomes, luciferin-H conversion;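 active means blocking of liver enzyme CYP2C9 beyond about 50% at 5 µM, limit read from the data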
Each line names hits and unclear results; the compound was inactive in the other large screens. Unless noted, no stated cut-off is given here; in the data, active means inhibition above about 30%; inactive means the rest.

Clc1ccc(-c2nnc3cccc(Cl)n23)c(Cl)c1	none
Cc1ccc(-c2nn(C)c(=O)c3ccccc23)cc1S(=O)(=O)N1CCCC1	CYP2C19 inhib 51.2, CYP2C9 inhib 62.9
COc1cccc(N(CC(=O)Nc2ccccc2C)S(C)(=O)=O)c1	CYP2C19 inhib 63
O=C(O)CCCCCNC(=O)CCn1cnc2ccccc2c1=O	none
Cc1cccc(N(C(=O)Cn2nnc3ccccc32)C(C(=O)NC(C)(C)C)c2ccsc2)c1 (centres undefined)	none
Cc1ccc(C(=O)Nc2c(-c3cccs3)c(=O)c3ccccc3n2C)cc1	CYP2C9 inhib 98.0
Cn1cc(-c2nnnn2-c2ccc(Cl)cc2)c(=O)c2ccccc21	none
COc1ccc(CC(=O)Nc2ccc(-c3csc(C)n3)cc2)cc1	none
O=C(COc1ccc(Cl)cc1)Nc1nnc(-c2ccc3c(c2)CCCC3)o1	none
CN1CCN(/C=N/C2=C(C#N)C(c3ccccc3)C3=C(CC(C)(C)CC3=O)O2)CC1 (centres undefined)	none
Cc1cc(C(F)(F)F)nn1CC(=O)NCc1ccccc1	CYP2C19 inhib 52
COc1ccc(NC(=O)C(C)Sc2ccccc2)cc1 (centres undefined)	CYP2C19 inhib 51, CYP2C9 inhib 64
O=C(NC(=O)c1ccncc1)NC(c1ccccc1)c1ccccc1	none
Cc1ccccc1Nc1nc(N)nc(CSc2nnc(-c3ccccc3)n2C)n1	none
Cc1ccc(S(=O)(=O)NCC(=O)N2CCC(C)CC2)cc1	CYP2C19 inhib 72
CC1(C)CC(=O)C2=C(C1)OC(/N=C/N1CCOCC1)=C(C#N)C2c1ccccc1 (centres undefined)	CYP2C9 inhib 65.4
Cc1nnc(SCCn2c(Br)nc3c2c(=O)n(C)c(=O)n3C)s1	CYP2C19 inhib 80.2
COc1ccc(-c2c3c(nc4sc5c(Cl)nc(C)nc5c24)CCC3)cc1	CYP2C9 inhib 58
COc1ccc(Cn2nnnc2C(c2cccnc2)N2CCN(c3ccc(O)cc3)CC2)cc1 (centres undefined)	none
Cc1ccc(S(=O)(=O)n2ccnc2)cc1C	none
Cc1ccccc1NC(=O)c1ccc(CN2CCc3ccccc3C2)cc1	none
COC(=O)[C@H](C)NC(=O)Nc1ccc(Oc2ccccc2)cc1	none
CCCc1nc2c(C)ccc(C)c2c(N)c1CC	none
COC(=O)C(NC(=O)c1ccco1)(Nc1ccc(Br)cn1)C(F)(F)F (centres undefined)	CYP2C19 inhib 94
CCCn1c2ccc(/C(C)=N\O)cc2c2cc(/C(C)=N/O)ccc21	none
COc1ccc(-n2cnc3ccccc32)cc1	CYP2C19 inhib 61, CYP2C9 inhib 59
Cc1c(C#N)c(N=CN(C)C)c(C(=O)c2ccc(Br)cc2)n1-c1ccc(Cl)cc1	none
CC(C)CNc1oc(-c2ccc(F)cc2)nc1C#N	none
CCc1ccc(C2C(C#N)=C(N)SC(N)=C2C#N)s1	CYP2C9 inhib 75.7
O=C(NCCc1ccccc1)C1CCCN(S(=O)(=O)c2cnc[nH]2)C1 (centres undefined)	CYP2C19 inhib 84.8, CYP2C9 inhib 59.2
O=C(C/C=N/OCc1ccc(Cl)cc1Cl)c1ccccc1	none
c1ccc2c(c1)CCN(c1ncnc3c1[nH]c1ccccc13)C2	CYP2C19 inhib 95.4, CYP2C9 inhib 94.6
CC(=O)c1ccc(NC(=O)N[C@@H](CC(C)C)C(=O)O)cc1	none
COc1cccc(Nc2ncnc3nc[nH]c23)c1	none
CC(=O)c1c(C)[nH]c(C(=O)Nc2cc(C)cc(C)c2)c1C	CYP2C19 inhib 58, CYP2C9 inhib 84
CCOC(=O)C(C(=O)Nc1ccc(C)cc1)C1CCCCC1 (centres undefined)	CYP2C19 inhib 79, PostGolgi ctrl 40, CYP2C9 inhib 56
CCCCNC(=O)Cn1c(=O)oc2cc(S(=O)(=O)N3CC(C)CC(C)C3)ccc21 (centres undefined)	CYP2C9 inhib 57
COc1cc2cc(CN(CCO)C(=O)c3cccs3)c(=O)[nH]c2cc1OC	none
Cn1nnnc1SCc1ccccc1F	none
CCOc1ccc(N(CC(=O)NC(C)CC)S(=O)(=O)c2c(C)noc2C)cc1 (centres undefined)	CYP2C19 inhib 64
CCOc1ccc(C(=O)c2cccs2)cc1	CYP2C19 inhib 73
Cc1cc(NC(=O)c2cncc(Br)c2)n(-c2ccccn2)n1	none
COc1cccc(-c2ccc(=O)n(CC(=O)Nc3cc4c(cc3NC(C)=O)OCCO4)n2)c1	CYP2C19 inhib 68.8
Cc1c(Cl)cccc1NC(=O)CSc1ncnc2c1cnn2CCc1ccccc1	CYP2C19 inhib 63, CYP2C9 inhib 89
Cc1ccc(NCCC(=O)c2ccc(Br)cc2)cc1	CYP2C19 inhib 78.7
COc1cccc2c1OC[C@@H](CO)[C@H]2N(C)C(=O)Nc1ccc(Cl)cc1Cl	none
Cc1cc(C)c(OCCCCn2cnc3ccccc3c2=O)c(C)c1	none
Cc1ccccc1NC(=O)CC1S/C(=N/c2nccs2)N(C)C1=O (centres undefined)	CYP2C19 inhib 90.0, CYP2C9 inhib 97.8
O=C(Nc1ccccc1C(=O)N1CCOCC1)c1cccnc1	none
CC(=O)Nc1ccc(S(=O)(=O)Nc2ccc(NC(=O)c3ccco3)cc2)cc1	none
Cn1c(SCC(=O)N(C2CCCCC2)C2CCCCC2)nnc1-c1cccs1	none
Cc1c(Cl)cccc1NC(=O)c1nc(C)n(-c2cc(OC(C)C)c(Cl)cc2Cl)n1	PostGolgi ctrl 30.4, CYP2C9 inhib 83.3
Cc1nnc2n(Cc3ccccc3)c(=O)c3c4c(sc3n12)CN(Cc1ccccc1)CC4	none (no result: PostGolgi yeast, PostGolgi ctrl)
CCOC(=O)COc1cc2c3c(c(=O)oc2cc1C)CCCC3	CYP2C9 inhib 60.0
CCCCSCCCNC(=O)CS(=O)Cc1nc(-c2cccc(C)c2)oc1C (centres undefined)	CYP2C19 inhib 84.7, CYP2C9 inhib 78.2
COc1ccc(C(=O)C2CCN(C(=O)c3ccco3)CC2)cc1	CYP2C19 inhib 51
COc1ccccc1OCC(=O)NCCNC(=O)COc1ccccc1OC	none
Cc1c([N+](=O)[O-])c(C(=O)Nc2ccc3c(c2)OCCO3)nn1C	CYP2C19 inhib 68
